In PubChem BioAssay:
Calls of active or inactive are those of the source.

Assays:
[1] = anti-His antibody binders, primary screen, artefact control for SMM control protein annotation, biochemical, small-molecule microarray, 635 nm fluorescence (AID 1128); conditions: anti-His Alexa647 antibody binding, higher = more signal;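 further: score merges feature fluorescence with signal-to-noise for each printed compound spot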
[2] = tested on: Human papillomavirus type 1a E7 protein (residues 1-88); experiment: HPV1a E7 small-molecule binders, primary screen, biochemical, small-molecule microarray, residues 1-88, 635 nm (AID 1129); conditions: small-molecule microarray binding, fluorescence 635 nm; higher = more signal
[3] = target: Focal adhesion kinase 1 (Homo sapiens) (UniProt Q05397); experiment: small-molecule microarray binders of FAK, primary screen, biochemical, 635/667 nm fluorescence, BSA, DTT (AID 1130); conditions: PTK2 binding, 635 nm fluorescence, higher = more signal;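 further: composite of spot emission at 667 nm and signal to noise over triplicate slides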
[4] = tested on: Fibrinogen (Alexa647-labelled); experiment: fibrinogen binders on compound microarrays, profiling panel, artefact control for SMM control-protein annotation, biochemical, small-molecule microarray, 635/667 nm fluorescence (AID 1131); conditions: fibrinogen-A647 binding fluorescence, higher = more signal;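 further: z-score merges 667 nm fluorescence with per-spot signal-to-noise over triplicate slides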
[5] = target: Follistatin (Homo sapiens) (UniProt P19883); experiment: follistatin binders on small-molecule microarrays, primary screen, biochemical, small-molecule microarray, 635/667 nm fluorescence (AID 1132); conditions: FST binding, 635 nm fluorescence, higher = more signal
[6] = target: Fibroblast growth factor 2 (Homo sapiens) (UniProt P09038); experiment: FGF2 binders on small-molecule microarrays, primary screen, biochemical, small-molecule microarray, 635/667 nm fluorescence (AID 1133); conditions: small-molecule microarray binding, FGF2, fluorescence 635/667; higher = more signal
[7] = mitochondrial membrane potential change in A549 cells, profiling panel, cell-based, JC-1 fluorescence, basal, 24 h, 100 nL (AID 1138); conditions: higher = more signal;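 further: A549 lung adenocarcinoma cells under basal conditions with no added stimulus; test concentration not given here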
[8] = tested on: Lefty1; experiment: Lefty1 binders on small-molecule microarrays, primary screen, biochemical, small-molecule microarray, 635/667 nm fluorescence (AID 1139); conditions: small-molecule microarray binding, fluorescence 635/667; higher = more signal
[9] = tested on: wheat germ agglutinin (Triticum aestivum), Alexa647-labelled; experiment: wheat germ agglutinin binders on compound microarrays, profiling panel, artefact control for SMM control-protein annotation, biochemical, small-molecule microarray, 635/667 nm fluorescence (AID 1140); conditions: WGA-A647 binding, 635 nm fluorescence, higher = more signal;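 further: score merges 667 nm feature emission with signal to noise over triplicate slides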
[10] = target: Luciferin 4-monooxygenase (Photinus pyralis) (UniProt P08659); experiment: firefly luciferase enzyme inhibitors, primary screen, biochemical, luminescence, purified enzyme, 2006 set (AID 1141); conditions: SteadyGlo luminescence, 30 min, higher = more signal, called active from +8 up or from −8 down;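 further: cell-free assay with purified firefly luciferase at 100 ng per well in PBS; test concentration not given here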
Sequence of Luciferin 4-monooxygenase (Photinus pyralis) (P08659 whole entry, looked up): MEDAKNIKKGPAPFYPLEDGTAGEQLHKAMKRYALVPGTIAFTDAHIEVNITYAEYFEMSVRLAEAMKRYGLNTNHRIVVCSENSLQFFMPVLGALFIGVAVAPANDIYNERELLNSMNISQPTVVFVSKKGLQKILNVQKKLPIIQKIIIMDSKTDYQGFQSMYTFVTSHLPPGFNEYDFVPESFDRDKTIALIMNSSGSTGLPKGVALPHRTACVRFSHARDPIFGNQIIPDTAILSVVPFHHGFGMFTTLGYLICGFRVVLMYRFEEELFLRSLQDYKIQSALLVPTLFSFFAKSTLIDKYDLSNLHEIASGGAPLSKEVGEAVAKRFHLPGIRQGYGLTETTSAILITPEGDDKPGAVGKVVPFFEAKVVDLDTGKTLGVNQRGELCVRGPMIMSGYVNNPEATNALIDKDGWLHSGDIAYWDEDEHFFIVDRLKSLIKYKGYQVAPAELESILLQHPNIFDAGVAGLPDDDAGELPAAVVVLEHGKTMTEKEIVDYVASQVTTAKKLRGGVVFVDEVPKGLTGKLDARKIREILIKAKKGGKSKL

Sequence of Fibroblast growth factor 2 (Homo sapiens) (P09038 whole entry, looked up): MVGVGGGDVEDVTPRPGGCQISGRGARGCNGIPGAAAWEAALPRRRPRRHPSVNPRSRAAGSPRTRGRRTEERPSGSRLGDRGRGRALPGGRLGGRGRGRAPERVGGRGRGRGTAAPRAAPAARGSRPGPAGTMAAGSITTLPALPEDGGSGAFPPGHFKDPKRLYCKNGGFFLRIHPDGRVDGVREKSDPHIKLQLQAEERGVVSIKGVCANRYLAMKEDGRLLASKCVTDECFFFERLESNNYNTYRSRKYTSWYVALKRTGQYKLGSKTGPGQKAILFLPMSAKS
Sequence of Focal adhesion kinase 1 (Homo sapiens) (Q05397 whole entry, looked up): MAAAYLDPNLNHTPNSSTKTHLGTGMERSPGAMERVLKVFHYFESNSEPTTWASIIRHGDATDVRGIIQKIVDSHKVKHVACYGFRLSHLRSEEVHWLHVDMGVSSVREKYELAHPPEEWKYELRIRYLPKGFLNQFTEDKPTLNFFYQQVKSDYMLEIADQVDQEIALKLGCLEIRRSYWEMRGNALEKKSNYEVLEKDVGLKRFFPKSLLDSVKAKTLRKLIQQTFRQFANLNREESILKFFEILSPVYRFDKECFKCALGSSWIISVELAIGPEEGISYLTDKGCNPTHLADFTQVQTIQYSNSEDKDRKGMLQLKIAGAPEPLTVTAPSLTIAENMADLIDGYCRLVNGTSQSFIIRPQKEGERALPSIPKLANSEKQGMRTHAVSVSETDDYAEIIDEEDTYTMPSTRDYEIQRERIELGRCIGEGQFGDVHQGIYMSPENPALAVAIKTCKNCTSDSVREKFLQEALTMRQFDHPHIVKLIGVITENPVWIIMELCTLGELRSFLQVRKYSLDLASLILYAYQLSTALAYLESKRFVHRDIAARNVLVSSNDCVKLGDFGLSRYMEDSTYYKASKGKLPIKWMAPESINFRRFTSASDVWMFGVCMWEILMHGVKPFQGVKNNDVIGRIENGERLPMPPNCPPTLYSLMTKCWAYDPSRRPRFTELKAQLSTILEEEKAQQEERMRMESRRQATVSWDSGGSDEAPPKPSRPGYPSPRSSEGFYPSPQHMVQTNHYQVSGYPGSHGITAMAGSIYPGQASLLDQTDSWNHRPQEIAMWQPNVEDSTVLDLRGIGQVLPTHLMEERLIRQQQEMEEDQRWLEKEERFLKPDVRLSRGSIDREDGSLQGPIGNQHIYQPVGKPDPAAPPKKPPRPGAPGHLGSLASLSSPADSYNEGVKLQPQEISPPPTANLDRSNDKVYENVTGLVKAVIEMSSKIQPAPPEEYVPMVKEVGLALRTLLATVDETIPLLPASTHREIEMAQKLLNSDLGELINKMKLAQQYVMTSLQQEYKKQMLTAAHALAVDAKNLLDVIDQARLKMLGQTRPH
Sequence of Follistatin (Homo sapiens) (P19883 whole entry, looked up): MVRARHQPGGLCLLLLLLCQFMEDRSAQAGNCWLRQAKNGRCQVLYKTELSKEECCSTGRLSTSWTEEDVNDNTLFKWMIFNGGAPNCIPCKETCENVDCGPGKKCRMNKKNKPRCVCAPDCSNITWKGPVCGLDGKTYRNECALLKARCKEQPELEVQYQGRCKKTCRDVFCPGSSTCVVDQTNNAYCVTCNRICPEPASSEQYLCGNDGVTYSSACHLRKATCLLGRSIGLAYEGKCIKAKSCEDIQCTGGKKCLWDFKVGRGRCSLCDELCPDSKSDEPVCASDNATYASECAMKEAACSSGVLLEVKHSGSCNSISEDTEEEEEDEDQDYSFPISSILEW

COC(=O)[C@@H]1CC[C@H](C)[C@@H](c2ccc(C)cc2)N1C(=O)c1ccc(C=NO[C@H](C)c2cn([C@H](CO)Cc3ccccc3)nn2)cc1
composite z-score [1]: 0.762
composite z-score [2]: 1.04
composite z-score [3]: 0.926
composite z-score [4]: -0.466
composite z-score [5]: 0.738
composite z-score [6]: 0.377
z-score [7]: -0.406
composite z-score [8]: 0.957
composite z-score [9]: 0.295
z-score [10]: 0.184 (inactive)

CCOC(=O)[C@H](Cc1ccccc1)NC(=O)CCC1CC(OC(=O)NCc2cccc3ccccc23)CC2(CCCC(COC(=O)NCC(c3ccccc3)c3ccccc3)O2)O1 (stereo not given in full)
composite z-score [1]: 1.06
composite z-score [2]: 0.455
composite z-score [3]: 0.384
composite z-score [4]: 0.853
composite z-score [5]: 0.411
composite z-score [6]: 0.39
z-score [7]: -0.243
composite z-score [8]: 0.589
composite z-score [9]: -0.0722
z-score [10]: 0.611 (inactive)

CC(CCC(=O)OC[C@H]1O[C@H](C#Cc2ccccc2)C=C[C@@H]1Oc1ccc(C)cc1)=NO[C@H](C)c1cn([C@H](CO)Cc2ccccc2)nn1
composite z-score [1]: 0.126
composite z-score [2]: 0.921
composite z-score [3]: 0.648
composite z-score [4]: 0.856
composite z-score [5]: 0.6
composite z-score [6]: 0.52
z-score [7]: 0.6
composite z-score [8]: 0.724
composite z-score [9]: 0.442
z-score [10]: -0.085 (inactive)

CCCCc1nc2c(c3c1C[C@H](C)OC3)CN(CCOc1ccccc1)CC2
composite z-score [1]: 0.818
composite z-score [2]: 0.334
composite z-score [3]: -0.117
composite z-score [4]: 0.75
composite z-score [5]: 0.766
composite z-score [6]: 0.913
z-score [7]: 3.89
composite z-score [8]: 1.23
composite z-score [9]: 0.38
z-score [10]: -1.94 (inactive)

O=C1C2=CC[C@H]3C(=O)N(c4cccc(Oc5ccccc5)c4)C(=O)[C@H]3[C@H]2[C@H](O)[C@@H]2O[C@H]12
composite z-score [1]: 0.703
composite z-score [2]: 0.185
composite z-score [3]: -0.0765
composite z-score [4]: -0.156
composite z-score [5]: 0.916
composite z-score [6]: 0.425
z-score [7]: -0.633
composite z-score [8]: 0.755
composite z-score [9]: 0.0467
z-score [10]: -1.27 (inactive)

COC(=O)[C@@H]1CC[C@@H](C)[C@H](c2ccc(Br)cc2)N1
composite z-score [1]: 0.949
composite z-score [2]: 0.0613
composite z-score [3]: 0.867
composite z-score [4]: 0.689
composite z-score [5]: -0.177
composite z-score [6]: -0.0826
z-score [7]: 0.864
composite z-score [8]: -0.0352
composite z-score [9]: 0.0075
z-score [10]: -0.482 (inactive)

CCOC(=O)NN=C1C[C@@H](O)[C@@H](O)[C@@H]2[C@@H]3C(=O)N(Cc4ccccc4)C(=O)[C@@H]3CC[C@H]12
composite z-score [1]: 0.347
composite z-score [2]: -0.143
composite z-score [3]: 0.0254
composite z-score [4]: 0.706
composite z-score [5]: 0.0086
composite z-score [6]: -0.227
z-score [7]: -0.39
composite z-score [8]: 0.3
composite z-score [9]: 0.0439
z-score [10]: 0.746 (inactive)

CO[C@@H]1COC(=O)CC=C[C@@H](C)[C@@H]2C=C[C@H](O)[C@@H](COC(=O)CC=C[C@H]1C)O2
composite z-score [1]: -0.143
composite z-score [2]: -1.07
composite z-score [3]: -0.649
composite z-score [4]: -0.616
composite z-score [5]: 1.45
composite z-score [6]: 1.3
z-score [7]: 1.81
composite z-score [8]: 1.66
composite z-score [9]: -0.448
z-score [10]: -1.35 (inactive)

CO[C@@H]1COC(=O)[C@@H](C)COC(=O)[C@@H](C)NC(=O)CC=C[C@@H]1C
composite z-score [1]: 0.548
composite z-score [2]: -0.727
composite z-score [3]: -0.149
composite z-score [4]: -1.27
composite z-score [5]: 0.679
composite z-score [6]: 1.7
z-score [7]: -1.24
composite z-score [8]: 1.43
composite z-score [9]: 0.224
z-score [10]: 0.138 (inactive)

C#CCCCON=C1C[C@@H](O)[C@@H](O)[C@@H]2[C@@H]3C(=O)N(C(C)(C)C)C(=O)[C@@H]3CC[C@H]12
composite z-score [1]: 0.0217
composite z-score [2]: -0.204
composite z-score [3]: -0.0811
composite z-score [4]: 0.589
composite z-score [5]: -0.861
composite z-score [6]: -0.127
z-score [7]: -0.049
composite z-score [8]: -0.912
composite z-score [9]: 0.903
z-score [10]: 0.541 (inactive)

O=C1[C@H]2[C@H]3[C@H](O)[C@H](O)CC(=NOCc4ccccc4)[C@@H]3CC[C@H]2C(=O)N1C[C@@H]1CCCO1
composite z-score [1]: -0.016
composite z-score [2]: -0.182
composite z-score [3]: 0.205
composite z-score [4]: 0.237
composite z-score [5]: -0.0829
composite z-score [6]: 0.0592
z-score [7]: -0.485
composite z-score [8]: -0.0955
composite z-score [9]: -0.396
z-score [10]: 0.903 (inactive)

CC(C)=CCCC(C)=CCON=C1C[C@@H](O)[C@@H](O)[C@@H]2[C@@H]3C(=O)N(c4cccc(Oc5ccccc5)c4)C(=O)[C@@H]3CC[C@@H]12
composite z-score [1]: 0.0079
composite z-score [2]: 0.929
composite z-score [3]: 1.58
composite z-score [4]: 0.589
composite z-score [5]: 0.612
composite z-score [6]: 0.207
z-score [7]: -0.82
composite z-score [8]: 0.514
composite z-score [9]: 0.0969
z-score [10]: 0.775 (inactive)

CCN1C(=O)[C@H]2[C@H]3[C@H](O)[C@H](O)CC(=O)[C@H]3CC[C@H]2C1=O
composite z-score [1]: 0.463
composite z-score [2]: 0.809
composite z-score [3]: 0.0493
composite z-score [4]: 0.861
composite z-score [5]: 0.486
composite z-score [6]: 0.485
z-score [7]: -0.335
composite z-score [8]: 0.559
composite z-score [9]: 0.145
z-score [10]: -0.371 (inactive)

CC[C@@H](c1ccccc1)n1c(=O)n2n(c1=O)[C@H]1[C@H](O)[C@@H]3O[C@@H]3C(=O)[C@H]1CC2
composite z-score [1]: -0.276
composite z-score [2]: 0.0346
composite z-score [3]: 0.0786
composite z-score [4]: -0.0351
composite z-score [5]: 0.295
composite z-score [6]: 0.319
z-score [7]: 0.276
composite z-score [8]: 0.387
composite z-score [9]: 0.13
z-score [10]: -1.23 (inactive)

CC(C)CON=C1[C@H]2CCn3c(=O)n(Cc4cc5c(cc4Cl)OCO5)c(=O)n3[C@H]2[C@H](O)[C@@H]2O[C@H]12
composite z-score [1]: 0.158
composite z-score [2]: 0.489
composite z-score [3]: 0.217
composite z-score [4]: 0.172
composite z-score [5]: 0.768
composite z-score [6]: 0.42
z-score [7]: -0.937
composite z-score [8]: 0.452
composite z-score [9]: -0.121
z-score [10]: 0.748 (inactive)

C[C@@H](c1ccccc1)N1C(=O)[C@H]2[C@H]3[C@H](O)[C@H](O)CC(=NOCc4ccccc4)[C@H]3CC[C@H]2C1=O
composite z-score [1]: 1.2
composite z-score [2]: 1.17
composite z-score [3]: 0.0785
composite z-score [4]: 0.823
composite z-score [5]: 0.287
composite z-score [6]: 0.181
z-score [7]: 1.06
composite z-score [8]: 0.295
composite z-score [9]: 0.0559
z-score [10]: 0.0057 (inactive)
